# Test results taken from PubChem BioAssay (NCI).
# Compounds without any hit were thinned out: in the full panel of roughly 83,000, 20% have a hit.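 Single-concentration screen, 48 h exposure, 96-well plates. Endpoint: percent growth. Below 10 = active.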 Values without a mark were called inactive. Active and inactive are the calls of the source.
# Tested on: HL-60(TB) leukemia
# Assay: NCI-60 one-dose screen, 48 h (100 = growth as untreated, 0 = no growth, -100 = all killed)
# Details: 10 µM unless noted
row,SMILES,growth
1,NC(=O)c1c(NC(=O)c2cccc(C(F)(F)F)c2F)sc2c1CCC(=O)C2,15%
2,COC(=O)C[Se]C(=O)Cc1c(C)n(C(=O)c2ccc(Cl)cc2)c2ccc(OC)cc12,-20.9% (active)
3,Oc1ccccc1/C=N/Nc1nc(N/N=C/c2ccccc2O)nc(N2CCOCC2)n1,3.74% (active)
4,COc1ccc(-c2nc3cc(Cl)c(Cl)cc3n2CC(=O)N=Nc2c(O)[nH]c3ccc(OC)cc23)cc1,86.3%
5,CCc1cc2c(cc1Cl)nc1c(=O)[nH]c(=O)nc-1n2CCOCC(C)C,51.2%
6,Cc1nn(-c2ccc(Cl)cc2)c(C)c1N=Nc1ccc2oc(=O)ccc2c1,93.5%
7,COc1cc(OC)c(C2C(Cl)C(=O)N2Nc2ncnc3ccccc23)cc1OC (stereo not drawn),108%
8,O=C(CSc1nc2sc3c(c2c(=O)n1-c1ccc(Cl)cc1)CCCC3)NNC(=O)Nc1cccc(C(F)(F)F)c1,2.24% (active)
